Results reported in PubChem BioAssay AID492953 (The Scripps Research Institute Molecular Screening Center, 2010).
Out of some 340,000 compounds screened, about 4,200 (1.2%) were called active.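 The calls were made as follows: active = inhibition above the mean of all tested compounds plus 3 SD (cut at about 24% in these data); inactive = the rest.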 What follows is part of a selection rich in actives, with near analogues and random picks from the rest.

Target: Platelet-activating factor acetylhydrolase IB subunit alpha2 (Homo sapiens) (UniProt P68402)
Sequence (P68402 whole entry, looked up): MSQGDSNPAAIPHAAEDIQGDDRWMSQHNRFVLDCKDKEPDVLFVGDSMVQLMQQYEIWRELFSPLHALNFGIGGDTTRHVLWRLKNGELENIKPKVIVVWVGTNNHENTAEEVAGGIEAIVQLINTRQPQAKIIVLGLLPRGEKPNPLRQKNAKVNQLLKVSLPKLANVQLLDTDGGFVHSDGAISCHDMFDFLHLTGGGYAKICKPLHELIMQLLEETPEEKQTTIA
Experiment: PAFAH1B2 enzyme inhibitors, primary screen, biochemical, fluorescence polarization, human (AID 492953);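 also: 0% = enzyme with DMSO and 100% = wells lacking PAFAH1B2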
Conditions: recombinant PAFAH1B2, FP-rhodamine activity probe, at 3.39 µM, stronger effect = higher value

inhibition, active:
CC(Oc1ccc2c(-c3ccccc3)cc(=O)oc2c1)C(=O)NC(Cc1c[nH]c2ccccc12)C(=O)O (centres undefined) 69.3%
CCCc1[nH]nc2c1C(C1CC=CCC1)C(C#N)=C(N)O2 (centres undefined) 27.5%
O=C(CN1C(=O)NC(Cc2ccccc2)(Cc2ccccc2)C1=O)NCC1CCCCC1 24.3%
O=C(O)CC/C(=C\c1cc2c(cc1Br)OCO2)c1nc2ccccc2s1 27.5%
C=CCO/N=C(\C)c1c(O)c(C)c(-c2ccccc2)n(-c2ccccc2)c1=O 31.5%
CCOC(=O)c1c(NC(=O)CSc2nnc(C)c(=O)[nH]2)sc2c1CCC2 66.8%
COc1cccc(/C=N/Nc2ccc(S(=O)(=O)Nc3ccccc3C(=O)O)cc2[N+](=O)[O-])c1O 32.2%
CC(Oc1ccc(Cl)cc1)c1ccnn1S(C)(=O)=O (centres undefined) 29.6%
O=C1COc2ccc(S(=O)(=O)Nc3ccc(OC(F)(F)F)cc3)cc2N1 41.6%
O=C(CNC(=O)OCc1ccccc1)Oc1cc2oc(=O)cc(-c3ccccc3)c2cc1Cl 45.7%

inhibition, inactive:
CCOc1cc(/C=N/NC(=O)CN2CCCCC2)ccc1O 1.96%
CCn1c(SCC(=O)Nc2cccc(F)c2)nnc1-c1cc2cc(Br)ccc2o1 -4.23%
CCCCc1nc2cc(C(=O)NCCc3cnn(C)c3)ccc2o1 -4.49%
O=C(COC(=O)Cn1[nH]c(=O)c2ccccc2c1=O)Nc1ncc(Cl)cc1Cl 2.27%
O=C(Nc1ccccc1)O/N=C1/CCCc2occc21 5.12%
O=C(c1ccc(Cl)c(S(=O)(=O)N2CCCCC2)c1)N1CCCCCC1 -0.08%
Cc1cc(=O)cc(C)n1-c1ccc(Cl)c(Cl)c1 4.86%
CC(=O)N(C1=C(Cl)C(=O)c2ccccc2C1=O)c1ccc(C(=O)O)cc1 15.6%
O=C(O)/C=C/C(=O)NNc1ccc([N+](=O)[O-])cc1 4.93%
Cc1nc2nc(C)c(NS(=O)(=O)c3ccc(C(C)(C)C)cc3)c(=O)n2[nH]1 16.3%
CSCCC(NC(=O)COc1ccccc1)C(=O)N1CCN(c2cccc(C(F)(F)F)c2)CC1 (centres undefined) 7.1%
COCC1CCN(C(=O)C2CCC(=O)N(Cc3cccc(C(F)(F)F)c3)C2)CC1 (centres undefined) -0.17%
COC(=O)c1cc(S(=O)(=O)N2CCC(C(N)=O)CC2)oc1C -0.09%
COc1ccccc1CCNC(=O)C1CCN(C(=O)/C=C/c2ccccc2)CC1 10.8%
CS(=O)(=O)Nc1ccccc1N=C(c1ccccc1)c1ccccc1 5.79%
O=C(N/N=C\c1cccnc1)c1cc(-c2ccccc2)nc2c(Cl)cccc12 -6.71%
O=C1CCN(C(=S)NCCc2ccccc2)CC1 1.71%
CCOC(=O)/C(C#N)=C/c1cn(CCC(=O)O)nc1-c1ccc(Br)cc1 2.11%
O=C1N[C@@H](c2ccccc2)COC(=O)[C@H](Cc2ccc(F)cc2)C/C=C\C[C@@H]1CC(=O)N(CCO)Cc1ccccc1 4.49%
NS(=O)(=O)c1ccc(CCNC(=O)c2ccc(Cl)cc2[N+](=O)[O-])cc1 -2.98%
O=C(NCCc1ccccc1)c1c[nH]c2ccc(F)cc2c1=O 3.36%
CC1(C(=O)OCC(=O)Nc2ncc(Cl)cc2Cl)CC1(Cl)Cl (centres undefined) 2.15%
Oc1oc(-c2ccccc2Br)nc1/C=N/c1ccccn1 1.69%
CCOc1ccc(/C(O)=C2/C(=O)C(=O)N(Cc3cccnc3)C2c2ccc(N(C)C)cc2)c(C)c1 (centres undefined) -1.88%
O=C(NC1CCN(S(=O)(=O)c2ccc(F)cc2)CC1)c1ccccc1 2.57%
CN(C)CCNC(=O)c1ccc(Cl)c2cc3ccccc3nc12 -1.08%
CC(=O)N1CCOc2ccc(S(=O)(=O)N3CCN(c4cccc(C(F)(F)F)c4)CC3)cc21 3.14%
CCOC(=O)C1CCN(C(=O)Nc2ccc(Cl)cc2)CC1 2.4%
CN(CCc1ccccn1)S(=O)(=O)c1ccc2c3c(cccc13)C(=O)N2 -2.83%
Nc1cc(OC(=O)c2ccccc2Br)nn1S(=O)(=O)c1ccccc1 -1.3%
COC(=O)c1c(-c2ccc(C)cc2)csc1N 2.65%
ONC(=Nc1ccc(Cl)cc1)c1ccccc1Cl 15%
Cc1ccc(C(=O)O)cc1S(=O)(=O)NCC1CCCO1 (centres undefined) -0.69%
CC/C(=C(/c1ccccc1)c1ccc(OCC[N+](C)(C)C)cc1)c1ccccc1 8.4%
CCOCc1nnc(NC(=O)CSc2ccc(C)cc2)s1 -28.2%
Cc1ccc(NS(=O)(=O)c2ccc3c(c2)n(C)c(=O)c(=O)n3C)c(C)c1 0.65%
CCCCN(C(=O)/C=C/c1ccco1)c1c(N)n(CC(C)C)c(=O)[nH]c1=O -1.15%
CC[n+]1c(C)n(-c2ccccc2)c2ccc(NC(C)=O)cc21 1.05%
CNC(=O)/C(=C\C=C\c1ccccc1)NC(=O)c1ccc([N+](=O)[O-])cc1 -3.09%
CN(C)C(=O)COC(=O)c1cccc(S(=O)(=O)N2CC3(C)CC2CC(C)(C)C3)c1 (centres undefined) 15.9%
Cc1c(NS(=O)(=O)c2cccc(C(=O)Nc3ccc(SC(F)F)cc3)c2)c(=O)n(-c2ccccc2)n1C 5.1%
CCn1cc(C(=O)NC2CCCCCC2)c(=O)c2cc(S(=O)(=O)N3CCCCC3)ccc21 0.07%
Cc1cc2oc(=O)cc(CN3CCN(Cc4ccccc4)CC3)c2cc1C -2.46%
COc1ccc(C(=O)NNC(=O)c2cc(C)[nH]n2)cc1 5.54%
